The record followed here is PubChem BioAssay (EPA / NIEHS).

Experiment [1] can be described thus: ATG_CRE_CIS: Attagene CIS-FACTORIAL HepG2 Assay for human cAMP Responsive Element (CRE) binding protein 3 (AID 2282926). Conditions: HepG2 CRE cis-reporter, Attagene multiplexed mRNA; actives raise or lower the signal. The method in brief:
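Endogenous transcription factor activity read via CRE-regulated reporter transcripts in transfected HepG2 cells. After 24 h exposure, RNA was reverse-transcribed, amplified, fluorescently labelled and sized by capillary electrophoresis; gain or loss fitted against DMSO.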

Experiment [2] addresses CCAAT/enhancer-binding protein beta (Homo sapiens) (UniProt P17676). The experiment in a line: ATG_C_EBP_CIS: Attagene CIS-FACTORIAL HepG2 Assay for human CCAAT/Enhancer Binding Protein (C/EBP) beta (AID 2282927). Conditions: HepG2 Attagene cis-factorial transcription factor reporter; actives raise or lower the signal. The method in brief:
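HepG2, transient MRTU transfection, 24 h treatment. RT-PCR plus CE fluorescence; DMSO negative control, bidirectional fit.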

Experiment [3] in a line: ATG_CMV_CIS: Attagene CIS-FACTORIAL HepG2 Assay for human CMV (Internal Marker) (AID 2282928).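 Note: endpoint acts as a background internal control marker rather than a target.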 Conditions: HepG2 CMV promoter reporter, transcription factor profiling; actives raise or lower the signal. In outline: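 Reporter transcripts from transfected HepG2 cells are isolated after 24 h of chemical dosing, reverse-transcribed and amplified. Fragments labeled with 6-FAM are cut with HpaI and quantified by capillary electrophoresis; DMSO defines baseline.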

The nature of experiment [4]: ATG_DR4_LXR_CIS: Attagene CIS-FACTORIAL HepG2 Assay for human Liver X Receptor (LXR), DR4 submotif (AID 2282929). The settings on record: HepG2 Attagene DR4 cis-reporter, mRNA transcription; actives raise or lower the signal. In outline:
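Transiently transfected HepG2 liver cells; cis-regulated reporters; 24 h dosing. RT-PCR plus CE read-out of reporter mRNA. DMSO baseline, bidirectional curve fitting.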

Experiment [5] addresses Aryl hydrocarbon receptor (Homo sapiens) (UniProt P35869). The experiment in a line: ATG_Ahr_CIS: Attagene CIS-FACTORIAL HepG2 Assay for human Aryl Hydrocarbon Receptor (Ahr) (AID 2282930). Conditions: HepG2 AhR cis-factorial reporter transcription; actives raise or lower the signal. In outline:
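Endogenous factor activity is tracked through cis-promoter reporter units transfected into HepG2 cells. Transcript levels at 24 h are read by fluorescent RT-PCR and capillary electrophoresis, with activity in either direction scored relative to DMSO.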

Experiment [6] in a line: ATG_AP_1_CIS: Attagene CIS-FACTORIAL HepG2 Assay for human Activator Protein 1 (AP-1) (AID 2282931). The settings on record: HepG2 Attagene cis-factorial AP-1 reporter mRNA; actives raise or lower the signal. In outline: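 We transfected HepG2 cells transiently with a set of cis-regulated reporter transcription units, dosed them for 24 h, and quantified reporter mRNA via RT-PCR and capillary electrophoresis, scoring gain or loss of signal relative to DMSO.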

The nature of experiment [7]: ATG_AP_2_CIS: Attagene CIS-FACTORIAL HepG2 Assay for human Activator Protein 2 (AP-2) (AID 2282932). Conditions: HepG2 AP-2 cis-reporter, Attagene transcription factor profiling; actives raise or lower the signal. In outline: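 Read-out: fluorescent reporter mRNA via RT-PCR and capillary electrophoresis, 24 h post-dose in transiently transfected HepG2. Endogenous factors drive cis-promoter reporters; gain or loss of signal fitted bidirectionally against DMSO.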

Experiment [8] in a line: ATG_BRE_CIS: Attagene CIS-FACTORIAL HepG2 Assay for human Bone Morphogenetic Protein (BMP) Response Element (BRE) (AID 2282933). Conditions: HepG2 BMP response element reporter, Attagene transcription factor profiling; actives raise or lower the signal. In outline: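 Transient MRTU transfection of human HepG2 liver cells; 24 h compound treatment; total RNA isolated, reverse-transcribed, PCR-amplified, 6-FAM labelled, HpaI-cut, capillary electrophoresis. DMSO = negative control/baseline, bidirectional fit.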

Experiment [9] concerns the target Retinoic acid receptor alpha (Homo sapiens) (UniProt P10276). The experiment in a line: ATG_DR5_RAR_CIS: Attagene CIS-FACTORIAL HepG2 Assay for human Retinoic Acid Receptor Alpha (RARE), DR5 submotif (AID 2282934). Conditions: HepG2 Attagene cis-factorial RARE DR5 reporter, mRNA; actives raise or lower the signal. The method in brief:
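After 24 h of chemical exposure, transiently transfected HepG2 cells were lysed for total RNA; the DR5-regulated reporter transcript was quantified via RT-PCR and capillary electrophoresis, with activity fitted bidirectionally against DMSO.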

Experiment [10] has as its target Transcription factor E2F1 (Homo sapiens) (UniProt Q01094). Nature of the experiment: ATG_E2F_CIS: Attagene CIS-FACTORIAL HepG2 Assay for human E2F Transcription Factor 1 (AID 2282935). Conditions: HepG2 Attagene cis-reporter, E2F reporter RNA transcripts; actives raise or lower the signal. In outline: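 Transient MRTU transfection of HepG2; 24 h compound exposure; RNA → oligo(dT) RT → PCR → FAM label → HpaI cut → CE fluorescence. Gain/loss of signal fit against DMSO.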

Experiment [11] in a line: ATG_E_Box_CIS: Attagene CIS-FACTORIAL HepG2 Assay for human Enhancer Box (E-box) (AID 2282936). Conditions: HepG2 E-box cis-reporter transcription, actives raise or lower the signal. In outline:
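Transiently transfected HepG2, endogenous TF-driven reporters, 24 h dosing. Readout: RT-PCR plus capillary electrophoresis of fluorescent reporter fragments. Gain or loss of signal fitted bidirectionally against DMSO baseline.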

Experiment [12] can be described thus: ATG_M_61_CIS: Attagene CIS-FACTORIAL HepG2 Assay for M61 Transcription Factor (Internal Marker) (AID 2282937). Conditions: HepG2 Attagene CIS-FACTORIAL M61 internal marker reporter; actives raise or lower the signal. The method in brief:
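Multiplexed reporter mRNA assay, HepG2 human hepatoma cells, 24 h treatment. Signal: FAM-labelled, HpaI-digested RT-PCR fragments by CE. Fit: bidirectional, baseline DMSO.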

Experiment [13] in a line: ATG_EGR_CIS: Attagene CIS-FACTORIAL HepG2 Assay for human Early Growth Response 1 (EGR1) (AID 2282938). Conditions: HepG2 Attagene CIS-FACTORIAL EGR reporter mRNA; actives raise or lower the signal. The method in brief: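 Multiplexed cis-reporter system in human hepatoma HepG2 cells, transiently transfected. Cells are dosed for 24 h; reporter transcripts are amplified, fluorescently tagged and sized by capillary electrophoresis, with DMSO as negative control.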

Experiment [14] is described as follows: ATG_M_19_CIS: Attagene CIS-FACTORIAL HepG2 Assay for M19 Transcription Factor (Internal Marker) (AID 2282939). Conditions: HepG2 Attagene CIS-FACTORIAL M19 internal marker reporter; actives raise or lower the signal. In outline:
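Transfect HepG2 with MRTU reporter library → dose chemical, 24 h → isolate total RNA, reverse-transcribe with oligo(dT) → PCR, 6-FAM label, HpaI cut (2 h, 37 C) → capillary electrophoresis. Bidirectional fit vs DMSO.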

Experiment [15] in a line: ATG_Ets_CIS: Attagene CIS-FACTORIAL HepG2 Assay for human Erythroblast Transformation Specific (ETS) (AID 2282941). The settings on record: HepG2 ETS cis-reporter transcription, actives raise or lower the signal. In outline:
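Bidirectional fit versus DMSO of reporter mRNA signal, detected by RT-PCR and capillary electrophoresis in HepG2 cells transiently transfected with cis-element reporters and dosed 24 h.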

Experiment [16] deals with Hepatocyte nuclear factor 3-beta (Homo sapiens) (UniProt Q9Y261). The experiment in a line: ATG_FoxA2_CIS: Attagene CIS-FACTORIAL HepG2 Assay for human Forkhead box A2 (FOXA2) (AID 2282942). Conditions: HepG2 cis-reporter transcription factor activity, 24 h; actives raise or lower the signal. In outline:
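Multiplexed cis-element reporter assay in transiently transfected HepG2. Twenty-four hours post-dosing, RNA was reverse-transcribed, amplified, FAM-labelled, HpaI-digested and separated by CE. Activity gain or loss relative to DMSO.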

Experiment [17] is described as follows: ATG_FoxO_CIS: Attagene CIS-FACTORIAL HepG2 Assay for human Forkhead box O (FoxO) (AID 2282943). The settings on record: HepG2 Attagene cis-reporter, FoxO element, mRNA; actives raise or lower the signal. In outline: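 Transfected HepG2 reporter cells exposed to test chemical for 24 h; reporter RNA measured by reverse transcription, PCR and fluorescent capillary electrophoresis; curves fitted for increases and decreases against DMSO.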

Experiment [18] is described as follows: ATG_GATA_CIS: Attagene CIS-FACTORIAL HepG2 Assay for human GATA Binding Protein (AID 2282944). The settings on record: HepG2 GATA cis-element reporter, Attagene multiplex mRNA; actives raise or lower the signal. In outline: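 Transient MRTU transfection, HepG2, 24 h compound exposure. Total RNA → oligo(dT) RT → PCR → 6-FAM primer extension → HpaI cut → CE. Bidirectional fit vs DMSO.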

The nature of experiment [19]: ATG_GLI_CIS: Attagene CIS-FACTORIAL HepG2 Assay for human Zinc Finger Protein GLI1 (AID 2282945). Conditions: HepG2, Attagene cis-factorial reporter mRNA, GLI element; actives raise or lower the signal. The method in brief: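 Transiently transfected HepG2 cells report endogenous transcription factor activity via cis-element-driven reporter units. After 24 h compound exposure, reporter mRNA was measured by RT-PCR with capillary electrophoresis; bidirectional fitting against DMSO baseline.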

Experiment [20] can be described thus: ATG_ERE_CIS: Attagene CIS-FACTORIAL HepG2 Assay for Estrogen Response Element (ERE) (AID 2282940). Conditions: HepG2 ERE cis-reporter, Attagene RNA transcript; actives raise or lower the signal. In outline:
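Transient MRTU transfection of human HepG2; cis-element promoters; 24 h dosing; total RNA → RT (oligo dT) → PCR → 6-FAM primer extension → HpaI digest → CE fluorescence. Bidirectional fit, DMSO baseline.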

The source made the active and inactive calls. Rule for the calls: active = hit-call score of the fitted dose curve at least 0.9, where 1 is the maximum; inactive = score below 0.9.

Sequence of Hepatocyte nuclear factor 3-beta (Homo sapiens) (Q9Y261 whole entry, looked up): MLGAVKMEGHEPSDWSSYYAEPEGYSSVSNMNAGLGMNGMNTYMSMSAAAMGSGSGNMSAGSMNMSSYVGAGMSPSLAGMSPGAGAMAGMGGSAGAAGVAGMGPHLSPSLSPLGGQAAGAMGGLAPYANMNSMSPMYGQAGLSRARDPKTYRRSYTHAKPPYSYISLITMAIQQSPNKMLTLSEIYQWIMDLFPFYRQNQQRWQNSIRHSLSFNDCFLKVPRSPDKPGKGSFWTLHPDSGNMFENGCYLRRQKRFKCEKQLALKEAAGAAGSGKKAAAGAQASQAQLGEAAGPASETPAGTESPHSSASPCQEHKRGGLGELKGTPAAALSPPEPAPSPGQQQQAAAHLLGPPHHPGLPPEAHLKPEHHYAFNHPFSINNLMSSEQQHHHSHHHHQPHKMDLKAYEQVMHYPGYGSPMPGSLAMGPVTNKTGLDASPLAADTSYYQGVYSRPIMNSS
Sequence of Transcription factor E2F1 (Homo sapiens) (Q01094 whole entry, looked up): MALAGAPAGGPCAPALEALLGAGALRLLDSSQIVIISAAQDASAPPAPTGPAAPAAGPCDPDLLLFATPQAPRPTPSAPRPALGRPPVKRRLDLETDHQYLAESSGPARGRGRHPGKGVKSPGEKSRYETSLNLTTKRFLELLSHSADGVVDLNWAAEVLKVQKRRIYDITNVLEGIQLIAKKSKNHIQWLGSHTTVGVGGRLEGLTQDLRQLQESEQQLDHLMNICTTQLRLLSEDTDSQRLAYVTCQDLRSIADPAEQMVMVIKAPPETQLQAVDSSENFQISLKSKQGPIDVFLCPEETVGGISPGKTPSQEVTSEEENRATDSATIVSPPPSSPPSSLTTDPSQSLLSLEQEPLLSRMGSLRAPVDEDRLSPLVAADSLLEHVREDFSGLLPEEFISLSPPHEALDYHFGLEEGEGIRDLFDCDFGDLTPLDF
Sequence of CCAAT/enhancer-binding protein beta (Homo sapiens) (P17676 whole entry, looked up): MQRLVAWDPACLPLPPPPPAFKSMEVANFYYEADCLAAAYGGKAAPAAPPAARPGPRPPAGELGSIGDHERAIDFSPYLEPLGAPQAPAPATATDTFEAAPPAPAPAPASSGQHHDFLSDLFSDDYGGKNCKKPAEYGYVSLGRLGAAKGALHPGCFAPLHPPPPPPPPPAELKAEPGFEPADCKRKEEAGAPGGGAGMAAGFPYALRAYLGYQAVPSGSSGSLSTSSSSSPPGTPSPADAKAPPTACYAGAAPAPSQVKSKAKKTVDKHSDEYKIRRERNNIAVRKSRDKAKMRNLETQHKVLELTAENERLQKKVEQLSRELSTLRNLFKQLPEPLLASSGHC
Sequence of Aryl hydrocarbon receptor (Homo sapiens) (P35869 whole entry, looked up): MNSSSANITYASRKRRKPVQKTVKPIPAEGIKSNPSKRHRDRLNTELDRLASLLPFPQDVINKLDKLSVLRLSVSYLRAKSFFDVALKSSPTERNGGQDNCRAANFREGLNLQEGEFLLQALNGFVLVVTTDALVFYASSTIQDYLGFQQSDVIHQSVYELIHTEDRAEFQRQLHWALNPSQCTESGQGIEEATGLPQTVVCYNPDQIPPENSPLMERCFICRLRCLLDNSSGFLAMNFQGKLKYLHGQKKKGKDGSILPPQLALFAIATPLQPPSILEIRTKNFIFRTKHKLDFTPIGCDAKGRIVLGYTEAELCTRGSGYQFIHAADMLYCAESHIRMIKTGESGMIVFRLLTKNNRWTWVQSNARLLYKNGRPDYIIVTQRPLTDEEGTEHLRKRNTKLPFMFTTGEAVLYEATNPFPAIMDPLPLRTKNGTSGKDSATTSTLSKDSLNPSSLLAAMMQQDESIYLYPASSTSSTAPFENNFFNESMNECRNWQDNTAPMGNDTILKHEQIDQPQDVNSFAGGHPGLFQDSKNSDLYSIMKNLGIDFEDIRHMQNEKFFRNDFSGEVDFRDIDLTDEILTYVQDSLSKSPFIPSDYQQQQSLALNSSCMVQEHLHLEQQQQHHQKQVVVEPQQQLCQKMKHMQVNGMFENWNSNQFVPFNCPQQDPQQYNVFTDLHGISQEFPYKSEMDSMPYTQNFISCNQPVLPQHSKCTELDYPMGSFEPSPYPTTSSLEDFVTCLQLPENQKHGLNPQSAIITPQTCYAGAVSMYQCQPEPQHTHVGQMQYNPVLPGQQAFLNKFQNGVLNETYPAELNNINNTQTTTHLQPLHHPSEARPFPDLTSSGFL
Sequence of Retinoic acid receptor alpha (Homo sapiens) (P10276 whole entry, looked up): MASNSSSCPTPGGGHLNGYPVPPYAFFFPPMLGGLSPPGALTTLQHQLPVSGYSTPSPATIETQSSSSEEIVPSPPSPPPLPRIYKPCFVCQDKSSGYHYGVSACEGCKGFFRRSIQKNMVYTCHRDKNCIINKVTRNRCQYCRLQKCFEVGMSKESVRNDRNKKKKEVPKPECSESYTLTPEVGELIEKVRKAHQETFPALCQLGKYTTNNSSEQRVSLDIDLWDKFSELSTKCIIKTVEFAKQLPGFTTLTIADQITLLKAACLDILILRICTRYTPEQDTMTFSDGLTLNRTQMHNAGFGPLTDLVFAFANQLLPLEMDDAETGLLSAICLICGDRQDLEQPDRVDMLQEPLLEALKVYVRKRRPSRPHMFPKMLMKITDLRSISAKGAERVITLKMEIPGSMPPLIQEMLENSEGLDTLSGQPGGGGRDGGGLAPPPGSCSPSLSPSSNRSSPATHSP

For the molecule `CC(C)=CCC/C(C)=C/COC=O`, the call in experiment [1], in experiment [2], in [3], in experiment [4], in experiment [5] and in experiment [6] was inactive. Further, the outcome in experiment [7], in experiment [8], in experiment [9], in experiment [10], in [11] and in [12] was inactive. The outcome in experiment [13], in [14], in experiment [15], in [16] and in experiment [17] was inactive.

As to `CCCCCCCCCCCCCCCCCC(=O)OCC(CC)CCCC` (centres undefined), the molecule was classed as inactive in [1], in experiment [2], in experiment [3], in [4], in experiment [5] and in experiment [6]. In addition, the result in experiment [7], in experiment [8], in experiment [9], in experiment [10], in experiment [11] and in [12] was inactive. Besides, the molecule was called inactive in [13], in experiment [15], in [16], in experiment [17], in [18] and in experiment [19].

Consider `CCCCc1ccc(N)cc1`, for which the molecule was called inactive in experiment [1], in experiment [2], in experiment [3], in [4], in experiment [5] and in [6]. Besides, the molecule was called inactive in experiment [7], in experiment [8], in experiment [10], in experiment [11], in [12] and in experiment [13]. For the same molecule, the molecule was classed as inactive in experiment [14], in experiment [15], in [16], in [17], in experiment [18] and in experiment [19]. In addition, in experiment [20], the AC50 is 29.6 µM (active).

With `CC(C)=CCCC(C)=CCCC(C)=CCO`, the call in [1], in [2], in [3], in [4], in experiment [5] and in experiment [6] was inactive. The outcome in experiment [7], in experiment [8], in experiment [9], in experiment [10], in experiment [13] and in [14] was inactive. In addition, the call in [15], in [16], in experiment [17], in [18] and in [19] was inactive.

On to `CN(C)C(=N)N=C(N)N`, for which the molecule was called inactive in [1], in [2], in experiment [3], in experiment [4], in experiment [5] and in experiment [6]. For the same molecule, the molecule was called inactive in [7], in experiment [8], in experiment [9], in experiment [10], in experiment [11] and in experiment [13]. The call in [14], in experiment [15], in [16], in experiment [17] and in experiment [18] was inactive.

With `CSc1nc(NC2CC2)nc(NC(C)(C)C)n1`, the molecule was classed as inactive in experiment [1], in experiment [2], in experiment [4], in experiment [5], in [7] and in experiment [8]. Moreover, the molecule was called inactive in experiment [9], in experiment [10], in [11], in experiment [12], in experiment [13] and in [14]. Further, the molecule was classed as inactive in [15], in [16], in [17], in experiment [18] and in experiment [19]. The AC50 in experiment [3] is 60.5 µM (active); in experiment [6] it was 47.5 µM (active).

As to `CC1CC(OC(=O)c2ccccc2O)CC(C)(C)C1` (centres undefined), the result in [1], in experiment [2], in [4], in experiment [5], in experiment [7] and in experiment [8] was inactive. Further, the outcome in experiment [9], in experiment [10], in experiment [11], in experiment [12], in experiment [13] and in experiment [14] was inactive. The molecule was classed as inactive in experiment [16], in experiment [17], in [18] and in [19]. In addition, the AC50 in [3] was 100 µM (active); in experiment [6] it was 69.4 µM (active).

Turning to `CC(C)(C)c1cc(CCC(=O)NN)cc(C(C)(C)C)c1O`, the molecule was classed as inactive in experiment [1], in experiment [2], in [3], in [4], in [5] and in [6]. Also, the molecule was classed as inactive in experiment [7], in [8], in experiment [9], in [10], in [11] and in [12]. Besides, the outcome in experiment [13], in experiment [14], in experiment [15], in experiment [16], in experiment [17] and in [18] was inactive. The molecule was classed as inactive in [19].

By AC50 is commonly meant the concentration at which the activity in the assay is half-maximal.
